# Bioassay records deposited in PubChem by Broad Institute.
# ID4 binder = binders of human ID4 protein; P47928; small molecule microarray, Flag-ID4 binding, fluorescence F/B; calls only; 31,000 compounds, 1.2% hits; AID 624137; call rule not given here;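 also: a binder raises fluorescence above local background on the spot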
# Target sequence (P47928 whole entry, looked up): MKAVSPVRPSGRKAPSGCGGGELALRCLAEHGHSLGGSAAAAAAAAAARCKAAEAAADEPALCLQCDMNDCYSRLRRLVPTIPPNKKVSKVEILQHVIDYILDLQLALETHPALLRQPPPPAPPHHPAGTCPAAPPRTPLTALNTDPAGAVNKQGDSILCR
# p53 PUMA act = mutant p53 pathway reactivation; SW480 PUMA-promoter luciferase; activation, % at 9.98 µM; 28,000 compounds, 1.5% hits; in the data active = activation above about 52%; inconclusive = no clear call, values can overlap the other calls
# STK33 kin inh = inhibitors of human STK33 kinase | Q9BYT3 | ADP-Glo luminescence, MBP substrate | inhibition, % at 12.5 µM | 27,000 compounds, 0.44% hits | AID 2322; in the data active = inhibition above about 20%; inconclusive = no clear call, values can overlap the other calls
# * hit, by the source's call; i = inactive; ? = inconclusive; . = not tested or not shown; + = active, no number. This is a sample that favours compounds with a hit; in the whole collection about 2.1% have one here.
SMILES,ID4 binder,p53 PUMA act,STK33 kin inh
COC(=O)/C=C/c1ccc(OC)c(/C=C/C(C)(C)O)c1,i,.,-1.8
O=C(COc1ccc([N+](=O)[O-])cc1)Nc1ccc2oc(-c3cc(F)c(F)cc3Cl)nc2c1,i,-81.1,-0.3
Cn1c(=O)[nH]c(=O)c2c1ncn2CCNCc1ccco1,+,-0.4,-0.7
Cn1c2ccccc2c2c3c(c4c5ccccc5n(CCC#N)c4c21)CNC3=O,.,-52.6,109.2*
COc1ccc(NC(=O)CCN2C(=O)c3ccccc3C2=O)c([N+](=O)[O-])c1,i,-0.1,-4.5
Cc1cccc(NC(=O)CSc2cn(CCNC(=O)c3ccc(F)cc3)c3ccccc23)c1C,.,.,1.0
O=C(/C=C/S(=O)(=O)c1ccc(Cl)cc1)c1ccc(F)cc1,.,.,7.3
COc1cc(NC(=O)COc2ccc(C(C)(C)C)cc2Br)c(OC)cc1Cl,i,21.3,0.3
COc1ccc(-c2oc3c(OC)c(OC)c(OC)c(O)c3c(=O)c2OC)cc1OC,.,-24.2,6.5
COc1ccc(-c2coc3cc(O)cc(O)c3c2=O)cc1,.,.,1.9
Cc1ccc(-c2nn(C)c(=O)c3ccccc23)cc1S(=O)(=O)N1CCN(CCO)CC1,+,-3.9,-2.0
CC(=O)Nc1ccccc1NC(=O)COc1ccc2ccccc2c1Br,i,-9.5,1.0
COc1ccc(NC(=O)COc2ccc(Br)cc2Cl)c([N+](=O)[O-])c1,i,26.3,0.4
O=C(CCc1ccc(O)cc1)c1c(O)cc(O)cc1O,.,.,35.2*
O=C(CSc1nc2ccc(NC(=O)c3ccccc3)cc2s1)Nc1ccccc1C(F)(F)F,i,32.8,-0.7
COc1cc(SC)ccc1C(=O)NCCc1c[nH]c2ccccc12,i,12.2,0.9
CC(=O)Nc1ccccc1NC(=O)COc1ccc(Cl)cc1Cl,i,25.8,0.5
CC(Oc1ccc(Br)cc1)c1nc(-c2ccccn2)no1 (stereo not given),i,60.3*,-1.1
CC(C)(CO)NC(=S)NCC1CCCO1 (stereo not given),.,.,-1.2
Cc1cc(=O)oc2cc(OC(C)C(=O)NCC3CCCO3)ccc12 (stereo not given),i,8.3,-0.7
C[C@H](CO)N1C[C@H](C)[C@H](CN(C)Cc2cncnc2)Oc2cc(-c3ccncc3)ccc2S1(=O)=O,+,-8.5,.
CNC[C@@H]1Oc2ccc(NS(=O)(=O)c3ccccc3)cc2C(=O)N([C@H](C)CO)C[C@H]1C,i,5.8,-0.2
O=C(O)c1ccccc1Nc1nc(N2CCOCC2)nc(N2CCOCC2)n1,i,55.8*,0.7
CCCNC(=O)N(C)C[C@@H]1Oc2ncc(-c3ccccc3)cc2C(=O)N([C@@H](C)CO)C[C@H]1C,.,12.4,.
O=C(C[C@@H]1CC[C@@H](NS(=O)(=O)c2ccccc2)[C@@H](CO)O1)NCCN1CCCCC1,+,.,.
SMILES,ID4 binder,p53 PUMA act,STK33 kin inh
COc1ccc(-c2nc(Nc3nc(C)cc(C)n3)n[nH]2)cc1OC,+,85.1*,-1.0
O=C(CSc1nnnn1-c1ccccc1)Nc1ccc(Cl)c(C(=O)O)c1,+,3.4,2.7
C=C(C)C(=O)O[C@H]1[C@H]2C(=C)C(=O)O[C@@H]2C[C@@H](C)/C=C/C(=O)[C@](C)(O)[C@@H]1OC(C)=O,.,.,3.9
COc1ccc(S(=O)(=O)N(C)CC(=O)Nc2ccc(Br)cc2F)cc1OC,i,-10.3,2.4
Cn1c(Cn2cc(C(F)(F)F)ccc2=O)n[nH]c1=S,.,.,-1.3
O=c1c(O)c(-c2ccc(O)c(O)c2)oc2cc(O)cc(O)c12,i,41.4,38.3*
CSc1ncc(Cl)c(C(=O)Nc2nnc(SC/C=C/c3ccccc3)s2)n1,i,-0.9,-4.3
C=C1C(=O)O[C@@H]2/C=C(\C)[C@@H](OC(=O)C(O)C(C)C)C/C=C(/C)C[C@@H](OC(=O)/C(=C/CO)CO)[C@@H]12 (stereo not given in full),.,.,-3.8
COC(=O)[C@]1(Cc2ccc(O)c(CC=C(C)C)c2)OC(=O)C(=O)C1c1ccc(O)cc1 (stereo not given in full),.,.,-3.5
CC(=O)c1c(C)oc(NC(=O)Cn2cnc3ccccc3c2=O)c1C#N,i,-13.1,0.3
O=C(CSc1nnc(C2COc3ccccc3O2)n1-c1ccccc1)c1ccc([N+](=O)[O-])cc1 (stereo not given),i,8.7,0.3
COc1ccc(NC(=O)N(C)C[C@@H]2Oc3ncc(/C=C/c4ccccc4)cc3C(=O)N([C@H](C)CO)C[C@@H]2C)cc1,.,.,0.9
C[C@@H]1CN([C@@H](C)CO)S(=O)(=O)c2ccc(-c3cccc(C(=O)N(C)C)c3)cc2O[C@H]1CN(C)C(=O)Nc1ccc(F)cc1,.,5.2,.
CNC[C@@H]1Oc2ccc(NS(=O)(=O)c3ccccc3)cc2C(=O)N([C@@H](C)CO)C[C@H]1C,+,2.6,-0.8
COc1cccc(OCC(=O)Nc2ccccc2[N+](=O)[O-])c1,i,49.4,-1.3
c1csc(-c2nn3c(C4COc5ccccc5O4)nnc3s2)c1 (stereo not given),i,68.2*,0.4
CC(=O)O[C@H]1CC[C@@]2(C)C(CC[C@]3(C)C2C(=O)C=C2C4[C@@H](C)[C@H](C)CC[C@]4(C(=O)O)CC[C@]23C)C1(C)C (stereo not given in full),.,.,-6.5
COC(=O)c1ccc2c(=O)n(CCc3cnc[nH]3)c(=S)[nH]c2c1,i,-1.3,-1.9
CC12CCC(=O)C=C1CCC1(C)C2(C)CCC2(C)C(C(=O)CO)CCC21C (stereo not given),.,.,7.7
COc1cccc(OCc2nc(-c3ccccc3)no2)c1,i,112.2*,1.5
COc1ccc(C2CC(=O)c3ccc(OC)cc3O2)cc1 (stereo not given),i,97.2*,5.2
O=C(Cn1cnc2ccccc2c1=O)NCc1ccco1,i,2.4,1.2
Cc1ccccc1-c1ccc2c(c1)O[C@H](CN(C)C)[C@H](C)CN([C@H](C)CO)S2(=O)=O,i,3.1,.
CNC[C@H]1Oc2ccc(NS(C)(=O)=O)cc2C(=O)N([C@H](C)CO)C[C@@H]1C,+,6.5,.
COc1ccccc1N1CCN(CC(=O)Nc2ccc([N+](=O)[O-])cc2C(=O)Nc2ccccc2F)CC1,i,-10.6,-2.1
CC(C)CC(NC(=O)OCC1c2ccccc2-c2ccccc21)C(=O)O (stereo not given),i,64.2*,.
CCC(=O)N1CCc2cc(S(=O)(=O)NC(CC(C)C)C(=O)NC3CCCC3)ccc21 (stereo not given),i,-12.8,.
Cc1sc2ncnc(SCC(=O)c3ccc(Cl)c(Cl)c3)c2c1C,i,-2.9,1.5
O=C(CSc1nnnn1-c1ccccc1)Nc1cc(Cl)ccc1C(=O)O,i,-6.1,3.5
O=C(CSc1nnc(-c2ccc(Cl)cc2)o1)Nc1ccccc1C(F)(F)F,i,68.0*,-1.5
